This is part of a sample that, as a whole, favours compounds with a hit. Of some 83,000 tested, about 20% had one in any assay.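 Compound tested at a single concentration for 48 hours in 96-well plates; a percent growth value below 10 was scored as active.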 The source made the active and inactive calls.
Experiments:
Experiment in all cases: NCI-60 one-dose screen, 48 h (100 = growth as untreated, 0 = no growth, -100 = all killed)
Conditions in all cases: 10 µM unless noted
BT-549 breast = tested on: BT-549 breast
MDA-MB-435 melanoma = tested on: MDA-MB-435 melanoma
SW-620 colon = tested on: SW-620 colon
MCF7 breast = tested on: MCF7 breast
HCT-116 colon = tested on: HCT-116 colon
HCC-2998 colon = tested on: HCC-2998 colon
KM12 colon = tested on: KM12 colon

Measured: growth

CN(C)CCC(CCN(C)C)(C(=O)O)c1ccccc1
inactive: BT-549 breast 96.5% | MDA-MB-435 melanoma 106% | SW-620 colon 110% | MCF7 breast 94.1% | HCT-116 colon 104% | HCC-2998 colon 101% | KM12 colon 102%

CCOC(=O)C(CCN(C)C)c1ccccc1 (centres undefined)
inactive: BT-549 breast 97.3% | MDA-MB-435 melanoma 107% | SW-620 colon 108% | MCF7 breast 92.7% | HCT-116 colon 104% | HCC-2998 colon 96.3% | KM12 colon 104%

Nc1cc(-c2ccc(Cl)cc2)nn1-c1nnc(/C=C/c2ccco2)c(=O)[nH]1
inactive: BT-549 breast 72% | MDA-MB-435 melanoma 62.8% | SW-620 colon 49.3% | MCF7 breast 45.9% | HCT-116 colon 41% | HCC-2998 colon 48.5% | KM12 colon 56%

COC(=O)c1c2c(c(C)[n+]([O-])c1C)C(=O)C(NCc1ccccc1)=CC2=O
inactive: BT-549 breast 71.5% | HCC-2998 colon 16.9% | KM12 colon 26.4%
active: SW-620 colon 9.9% | MCF7 breast -33.9% | HCT-116 colon 7.3%

COC12C=C/C(=C(/C(=O)OCc3csc(SC)n3)C(=O)CCCCCCCCC3(OC)C=C/C(=C(/C(=O)OCc4cnc(SC)s4)C(=O)CCCCCCCC1)O3)O2 (centres undefined)
active: HCT-116 colon 7.05% | HCC-2998 colon -62.4%
inactive: BT-549 breast 31.7% | MDA-MB-435 melanoma 10% | SW-620 colon 27.6% | MCF7 breast 23.3% | KM12 colon 18.1%

Source: PubChem BioAssay (NCI)
